FGF22 binding – FGF22 (human) thermal shift binding; activity (Tm shift, normalised), % at 9.99 µM; recombinant FGF22 thermal shift, SYPRO orange fluorescence; percent of sucrose octasulfate shift, DMSO zero; AID 651658; 1.5% of 340,000 active; Q9HCT0;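 active means mean Tm shift, scaled 0 neutral to 100 positive control, at about 1.3% or above, every replicate too, limit read from the data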
INS-1E GSIS act – primary screen for activators of insulin secretion dependent on glucose, INS-1E cells, GLuc reporter luminescence; AID 743287; INS-1E GLuc reporter insulin secretion, 2-3 h; activation, % at 16.6 µM; 0.61% of 370,000 active;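 active means lowest replicate activation of at least 40%, so every replicate reaches that level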
ERAP1 HTS inh – blocks human ERAP1 aminopeptidase activity. recombinant ERAP1, Leu-AMC fluorescence, 60 min. inhibition, % at 10.7 µM. Q9NZ08. 0.15% of 340,000 active;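 active means mean replicate inhibition of at least 30%, or all replicates individually reaching that 30% level; inactive means mean below 30% and not every replicate reaching it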
SIRT5 block – sirtuin-5 (human) deacylase inhibition | Q9NXA8 | Purified SirT5, succinyl-peptide AMC, trypsin-coupled fluorescence | inhibition, % at 15 µM | 1.1% of 330,000 active | AID 652115; in the data active means inhibition above about 15%
CASP6 VEID inh – blocks human caspase-6 cleavage activity; inhibition, % at 12.5 µM; 0.53% of 350,000 active; purified caspase-6, Z-VEID-R110 cleavage fluorescence;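 active means mean inhibition across replicates at least about 35%, with every replicate also reaching that limit, limit read from the data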
Target sequence (P55212 24-179 limits assumed): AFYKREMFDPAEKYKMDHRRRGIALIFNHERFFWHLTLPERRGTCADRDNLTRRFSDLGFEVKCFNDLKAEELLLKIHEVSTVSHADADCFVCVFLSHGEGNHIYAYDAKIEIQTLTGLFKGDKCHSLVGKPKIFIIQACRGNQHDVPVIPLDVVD
Target sequence (P55212 194-293 limits assumed): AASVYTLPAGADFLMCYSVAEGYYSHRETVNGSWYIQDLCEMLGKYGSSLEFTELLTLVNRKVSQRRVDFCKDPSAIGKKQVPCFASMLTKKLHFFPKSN
Numbers stand for hits; – = inactive; · = not tested or not shown. Hits are enriched below; roughly 3.3% of the tested compounds scored in any of these assays.

SMILES	FGF22 binding	INS-1E GSIS act	ERAP1 HTS inh	SIRT5 block	CASP6 VEID inh
O=C(C[C@@H]1C[C@@H]2c3cc(NC(=O)C4CCOCC4)ccc3O[C@@H]2[C@H](CO)O1)NCc1cc(F)ccc1F	–	–	–	–	–
CNC[C@@H]1Oc2ncc(C#CC3(O)CCCC3)cc2C(=O)N([C@H](C)CO)C[C@@H]1C	–	–	–	–	–
O=C1Nc2ccccc2C(=O)N2[C@H](c3ccccc3)[C@@H]3C(=O)N(Cc4ccccc4)C(=O)[C@@H]3[C@H]12	–	–	–	16	–
COCC(=O)N(C)C[C@H]1N[C@@](C)(C(=O)OC)[C@H]2C(=O)N(Cc3ccccc3)C(=O)[C@@H]12	43.2	–	–	·	–
COc1ccc(C(=O)Nc2ccc(S(=O)(=O)NC(C)=O)cc2)cc1	·	–	·	·	·
CCNC(=O)c1cc2c(c(-c3cccc(-c4ccncc4)c3)n1)[C@@H](CCO)N(S(=O)(=O)CC)C2	–	–	–	–	–
Cc1cccc(C)c1NC(=O)COC(=O)Cc1ccsc1	43	–	–	–	–
CC(=O)N1[C@@H]2c3cccc(=O)n3C[C@H]1[C@H](CO)[C@H]2C(=O)NC1CCCC1	·	–	·	·	·
O=C(NCc1ccncc1)c1ccc(Oc2ccccc2)cc1	–	–	–	–	–
O=C(CSc1nnnn1-c1ccccc1)N1N=CCC1c1ccccc1 (configuration not stated)	·	–	·	·	·
Cc1ccc(S(=O)(=O)CC(=O)Nc2ccc3nc(C)sc3c2)cc1	–	–	–	24	–
COC(=O)C(c1ccccc1)C1(O)CC(C)N(C)CC1C (configuration not stated)	–	·	–	25.8	–
CCN(C(=S)Nc1ccc(C(C)=O)cc1)C1CCCCC1	–	–	–	21	–
Cc1ccc2cc(CN(Cc3ccc(F)cc3)Cc3nnnn3C3CCCC3)c(=O)[nH]c2c1	–	–	–	28.8	–
O=C(O)COc1ccc(NC(=O)c2ccc(NC(=O)c3ccco3)cc2)cc1	44	–	–	–	–
C=CCNc1cc(C)oc(=O)c1C(=O)CCC	–	70.9	–	–	–
c1ccc(CSc2ccc(-c3cccs3)nn2)cc1	·	–	·	·	·
Cc1cc(CN2CCCC(CO)(Cc3cccc(Cl)c3)C2)n[nH]1 (configuration not stated)	43.5	–	–	–	–
C[C@H]1CN([C@@H](C)CO)C(=O)c2cc(N(C)C)ccc2O[C@H]1CN(C)S(=O)(=O)c1ccccc1	–	–	–	·	–
CCOC(=O)c1c(NC(=O)CSc2ncccn2)sc2c1CCN(Cc1ccccc1)C2	43	–	–	–	–
O=c1[nH]c2cc3c(cc2cc1CN(Cc1ccco1)C(=S)NCC1CCCO1)OCCO3 (configuration not stated)	–	–	–	–	–
C[C@H]1CN([C@@H](C)CO)S(=O)(=O)c2ccc(C#Cc3ccc(F)cc3)cc2O[C@@H]1CN(C)C(=O)NC1CCCCC1	–	–	–	18	–
C[C@@H]1CN([C@H](C)CO)S(=O)(=O)c2ccc(C#Cc3cccc(F)c3)cc2O[C@@H]1CN(C)C(=O)NC1CCCCC1	–	–	–	17	–
COc1ccc(S(=O)(=O)Nc2ccc3c(c2)C(=O)N([C@H](C)CO)C[C@@H](C)[C@@H](CN(C)S(=O)(=O)c2ccc(Cl)cc2)OCCCC[C@@H](C)O3)cc1	–	–	–	–	–
CC1COCC(C)N1C1=C(Cl)C(=O)c2ccccc2C1=O (configuration not stated)	–	–	–	–	–
SMILES	FGF22 binding	INS-1E GSIS act	ERAP1 HTS inh	SIRT5 block	CASP6 VEID inh
CCOC(=O)c1c(NC(C)=O)sc2c1CCN(Cc1ccccc1)C2	–	–	–	–	–
CCCC#Cc1ccc2c(c1)O[C@H](CN(C)C(=O)c1ccccc1F)[C@@H](C)CN([C@@H](C)CO)S2(=O)=O	–	–	–	19	–
CC(=O)Nc1ccc(S(=O)(=O)NC2CC(=O)N(c3cccc(F)c3)C2)cc1 (configuration not stated)	–	–	–	–	–
C[C@@H]1CN([C@H](C)CO)C(=O)c2cccc(NC(=O)c3nc4ccccc4s3)c2O[C@@H]1CN(C)C(=O)NC1CCCCC1	–	–	–	34	–
Cc1ccc(NC(=O)CSc2nc(N)cc(=O)[nH]2)cc1S(=O)(=O)N1CCOCC1	–	–	·	–	–
O=C(Nc1ccc(Cl)c(Cl)c1)N[C@@H]1CC[C@H](CCn2cc(C3CCCCC3)nn2)O[C@@H]1CO	–	–	–	–	–
O=c1[nH]c(CN2CCN(S(=O)(=O)/C=C/c3ccccc3)CC2)nc2ccccc12	–	–	–	16	–
O=C(NCc1ccco1)C1CCCN1C(=O)Nc1cccc(Cl)c1 (configuration not stated)	43	–	–	–	–
CCOC(=O)c1c(C)[nH]c(C(=O)COC(=O)/C=C/c2ccc3c(c2)OCO3)c1C	·	59	·	·	·
CC(CN1CCCC1)OC(=O)c1ccccc1Cl (configuration not stated)	–	·	–	18	–

Screens as filed in PubChem BioAssay.
